Laboratory results reported in PubChem BioAssay (EPA / NIEHS).
The source made the active and inactive calls. The calls were made as follows: active = hit-call score of the fitted dose curve at least 0.9, where 1 is the maximum; inactive = score below 0.9.

Assay: STM_H9_OrnithineISnorm_perc: Stemina devTOX quickPredict H9 human embryonic stem cell (hESC)-based Assay for Ornithine (ORN) Metabolite Biomarker, Normalized (AID 2283712);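 also: ornithine released into spent medium during last day measured by mass spectrometry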
Source text: STM_H9_secretome utilizes undifferentiated H9 cells to measure relative changes in two metabolites, ornithine (ORN) and cystine (CYSS) in the secretome, targeting a critical drop in the ORN/CYSS ratio as a biomarker for developmental toxicity.STM_H9_OrnithineISnorm is one of 10 components calculated in the STM_H9_secretome assay. It measures the integrated area of the endogenous ornithine normalized to the spiked-in isotopically labeled standard and to the median value of the 0.1% DMSO neutral control treatment using UPLC-HRMS technology.Data from the assay component STM_H9_OrnithineISnorm_perc was analyzed at the assay endpoint STM_H9_OrnithineISnorm_perc in the positive analysis fitting direction relative to DMSO as the negative control and baseline of activity. Using a type of binding reporter, gain or loss-of-signal activity can be used to understand relative metabolite change.
H9 hESCs maintained in a pluripotent state were exposed to test compound for 72h with chemical replenishment with media replacement every 24h. Cell-conditioned media from the final 24-h treatment period was collected for analysis of the targeted biomarker, and cell viability of the corresponding cell layer was assessed. The chemical library was tested in blinded fashion. Each test plate included 1uM Methotrexate (MTX; Selleck Chemicals, Houston, Texas) as a positive reference, 5 nM MTX as a negative reference, 0.1% DMSO as the neutral (vehicle) control, and sample-level media blanks.H9 cell-conditioned media from the final 24-h treatment period was collected for analysis of the targeted biomarker and cell viability was measured from the corresponding cell layer. Cell viability was measured using the CellTiter-Fluor assay (Promega, Madison, Wisconsin) based on proteolytic cleavage of a substrate to fluorescent signal proportional to the number of living cells. The cell viability Relative Fluorescence Unit (RFU) was background corrected and normalized to mean RFU of the neutral control (0.1% DMSO). The collected H9-cell-conditioned media samples were processed for targeted biomarker analysis as described (Palmer et al., 2013). Briefly, spent media samples were deproteinized (40% acetonitrile) and processed for UPLC-HRMS. Data acquisition was performed using 4 separate UPLC-HRMS systems, consisting of an Agilent 1290 Infinity LC system (Agilent Technologies) interfaced with an Agilent high-resolution mass spectrometer (models G6520A, G6520B, G6530A, and G6224A). A Waters Acquity UPLC BEH Amide column (2.1mm x 50mm, 1.7lm particle size; Waters, Milford, Massachusetts) maintained at 40C was applied for separation of metabolites using a 6.5min solvent gradient with 0.1% formic acid in water and 0.1% formic acid in acetonitrile (1.0ml/min flow rate). Data were acquired using MassHunter Acquisition software (version B 04.00, Agilent Technologies). The extracted ion chromatogram (EIC) areas for ORN, CYSS, and their respective spike-in C13-standards were determined using the Agilent MassHunter Quantitative Analysis software, version B.05.00 or newer (Agilent Technologies), and data were normalized as described in Palmer et al. (2017).

Row | Structure (SMILES) | outcome | AC50
1 | CC1(C)CON(Cc2ccccc2Cl)C1=O | inactive | 
2 | CC1(C)C(C=C(Cl)Cl)C1C(=O)OC(C#N)c1cccc(Oc2ccccc2)c1 (stereo not given) | inactive | 
3 | CCN(CC)C(=O)C(C)Oc1cccc2ccccc12 (stereo not given) |  | 50 µM (active)
4 | CCNC(=O)NC(=O)C(C#N)=NOC | inactive | 
5 | CC(C)Nc1nc(Cl)nc(NC(C)C)n1 |  | 0.0393 µM (active)
6 | O=C1C2CC=CCC2C(=O)N1SC(Cl)(Cl)Cl (stereo not given) | inactive | 
7 | N#CN=C1SCCN1Cc1ccc(Cl)nc1 | inactive | 
8 | CCCCC(C#N)(Cn1cncn1)c1ccc(Cl)cc1 (stereo not given) |  | 76 µM (active)
9 | CCC(C)n1c(=O)[nH]c(C)c(Br)c1=O (stereo not given) | inactive | 
10 | Clc1cccc(C(Cl)(Cl)Cl)n1 |  | 19.7 µM (active)
11 | CNC(=O)Oc1cccc2ccccc12 | inactive | 
12 | CCNP(=S)(OC)O/C(C)=C/C(=O)OC(C)C (stereo not given) |  | 50 µM (active)
13 | N#Cc1c[nH]cc1-c1cccc2c1OC(F)(F)O2 |  | 38.3 µM (active)
14 | CC(C)C1(C)N=C(c2ncccc2C(=O)O)NC1=O (stereo not given) | inactive | 
15 | CCCN(CC)CC1COC2(CCC(C(C)(C)C)CC2)O1 (stereo not given) | inactive | 
16 | CCCCC(O)(Cn1cncn1)c1ccc(Cl)cc1Cl (stereo not given) |  | 85.1 µM (active)
17 | CC1(C)CCC(=Cc2ccc(Cl)cc2)C1(O)Cn1cncn1 (stereo not given) |  | 78.2 µM (active)
18 | CCOc1nc(C(Cl)(Cl)Cl)ns1 |  | 0.11 µM (active)
19 | CC(C)(C)C(=O)C(Oc1ccc(Cl)cc1)n1cncn1 (stereo not given) | inactive | 
20 | O=C(Nc1ccccc1-c1ccc(Cl)cc1)c1cccnc1Cl |  | 50 µM (active)
21 | CS(=O)(=O)c1cc(C(F)(F)F)ccc1C(=O)c1cnoc1C1CC1 |  | 0.0772 µM (active)
22 | COc1cc(OC)nc(NC(=O)NS(=O)(=O)c2ncccc2OCC(F)(F)F)n1 | inactive | 
23 | CCOP(=S)(OCC)Oc1nc(Cl)n(C(C)C)n1 | inactive | 
24 | CCOc1nc(F)cc2nc(S(=O)(=O)Nc3c(Cl)cccc3Cl)nn12 |  | 0.007 µM (active)
25 | CO/N=C(/C1=NOCCO1)c1ccccc1Oc1ncnc(Oc2ccccc2Cl)c1F |  | 24 µM (active)
26 | COc1ccc(-c2ccccc2)cc1NNC(=O)OC(C)C |  | 42.1 µM (active)
27 | CS(=O)(=O)c1ccc(C(=O)C2C(=O)CCCC2=O)c([N+](=O)[O-])c1 | inactive | 
28 | Cn1c(-c2ccccc2)cc(-c2ccccc2)[n+]1C |  | 25.3 µM (active)
29 | Cc1cc(C)nc(Nc2ccccc2)n1 | inactive | 
30 | COCc1cnc(C2=NC(C)(C(C)C)C(=O)N2)c(C(=O)O)c1 (stereo not given) | inactive | 
